Experimental data reported in PMC7819943, “Rice protein-binding microarrays: a tool to detect cis-acting elements near promoter regions in rice”.
Over roughly 35,000 sequences, “fluorescence intensity (a.u.)” has its median near 10,000; the highest 2% begin near 52,000. Shown is part of a subset that was picked to be rich in the highest values.

Each sequence was assayed against T1, OsWOX13 (Oryza sativa, UniProt Q5QMM3 1-267) (assay: protein-binding microarray (RPBM); PBS, 2% BSA, 51.3 ng/ul salmon testes DNA, 50 uM zinc acetate, 200 nM TF, 25 C, 1 h; high values mean tight binding). Conditions: protein: recombinant; tags: N-terminal polyhistidine and DsRed monomer fusion (pET32a); label: CyDye5-dUTP incorporated in the synthesized complementary strand; 3' TTTTT single-stranded linker to array surface; dsDNA, one strand shown.
T1 sequence: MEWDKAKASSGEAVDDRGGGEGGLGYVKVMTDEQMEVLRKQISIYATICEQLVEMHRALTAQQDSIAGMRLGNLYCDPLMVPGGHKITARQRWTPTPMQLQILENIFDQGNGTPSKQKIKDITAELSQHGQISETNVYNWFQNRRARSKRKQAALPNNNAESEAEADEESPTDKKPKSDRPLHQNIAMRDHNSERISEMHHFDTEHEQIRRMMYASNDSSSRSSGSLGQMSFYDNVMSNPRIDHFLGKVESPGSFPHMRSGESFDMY
Outline: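 An Axon 4000B scanner gave the binding signal as per-feature fluorescence intensity in arbitrary units. This followed washing of a custom Agilent array that had been incubated for 1 h at 25 °C with 200 nM protein in PBS, 2% BSA, salmon testes DNA and 50 µM zinc acetate. The proteins were transcription factors fused at the N-terminus to polyhistidine and DsRed, expressed in E. coli BL21-CodonPlus and purified on Ni–NTA.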
For “AATCATTTAAAACATTGATTTTATTTGACGATAAAACTAGCGGAGTCACCTAGTGCAG”, the binding signal was 4690 fluorescence intensity (a.u.).
“AGTTTTACAATAAATTTACTGTTATAAATATACATTTAACCGGAGTCACCTAGTGCAG” was tested, and the binding signal was 6140 fluorescence intensity (a.u.).
For “GTTAATTTAATTGAAATTTAAATTTAAATCAATCTGCATTCGGAGTCACCTAGTGCAG”, the binding signal was 57600 fluorescence intensity (a.u.).
For “AAACTGTTTTAATAATAGATAGATAGATAGATAGATAGATCGGAGTCACCTAGTGCAG”, the binding signal was 18200 fluorescence intensity (a.u.).
In the case of “TTTGATTCTTTTAAATTAAATAATTTTAAAGTCATTGATACGGAGTCACCTAGTGCAG”, the binding signal was 21100 fluorescence intensity (a.u.).
For “TTAATTGATTTGGAAATCCTCTAGTTATCTGGATTAGTTTCGGAGTCACCTAGTGCAG”, the binding signal was 37300 fluorescence intensity (a.u.).
“AGAAATTGAACGTGATTAACGGGGAGGGCACTAGTGAGGCCGGAGTCACCTAGTGCAG” was tested, and the binding signal was 53000 fluorescence intensity (a.u.).
For “GTTTATTTATAATTATATTATATTAATATTGTTTGAAAATCGGAGTCACCTAGTGCAG”, the binding signal was 8200 fluorescence intensity (a.u.).
“GATAACTGGATTCATCTGTCTCCTCAACGTGTGGTCTGTACGGAGTCACCTAGTGCAG” was tested, and the binding signal was 19900 fluorescence intensity (a.u.).
“ATGAATTGTTAATTTTGCAAGCTGAACTTCTCATGTTTGGCGGAGTCACCTAGTGCAG” was tested, and the binding signal was 11100 fluorescence intensity (a.u.).
For “CCTAATTTGCGTGATTGGATTGGTTGGTTGTGTTGTAATGCGGAGTCACCTAGTGCAG”, the binding signal was 65000 fluorescence intensity (a.u.).
In the case of “TTATAATTATTTGTGTTGCAATGTATGTTTTGTTTATATACGGAGTCACCTAGTGCAG”, the binding signal was 9980 fluorescence intensity (a.u.).
With “ATCCTTATTTGATTCCTGATCAAATTAATACTGCTGCTTTCGGAGTCACCTAGTGCAG” the binding signal was 3200 fluorescence intensity (a.u.).
For “CGTCCGTCATTGATTATGCCAGATCATAGCTGTACGTCGTCGGAGTCACCTAGTGCAG”, the binding signal was 21300 fluorescence intensity (a.u.).
“AATAATTGAATATATTTTCATAATAAATTTGTCTTGGGTTCGGAGTCACCTAGTGCAG” was tested, and the binding signal was 44400 fluorescence intensity (a.u.).
For “GCTTAATTAGCTTGTATTTAGTTGGTTAATTTAGTGTTGTCGGAGTCACCTAGTGCAG”, the binding signal was 43600 fluorescence intensity (a.u.).
“CTAGAAATTAGGTGATTAATTTATTAAACACAATATTGCCCGGAGTCACCTAGTGCAG” was tested, and the binding signal was 56900 fluorescence intensity (a.u.).
“ATATATATATATATATATATATATATATATATAAACCCAACGGAGTCACCTAGTGCAG” was tested, and the binding signal was 24000 fluorescence intensity (a.u.).
“CTGATTGGTTAGTAAGAGAATGTTGGTGGTGAAGTTGTTACGGAGTCACCTAGTGCAG” was tested, and the binding signal was 29900 fluorescence intensity (a.u.).
“ATTTATTAATATTAATATTATTGTGGGAAATTTTAGAATGCGGAGTCACCTAGTGCAG” was tested, and the binding signal was 3460 fluorescence intensity (a.u.).
For “GTATGATTAATTGAGTTTTAATTATTATAAAATTTTAAAACGGAGTCACCTAGTGCAG”, the binding signal was 22900 fluorescence intensity (a.u.).
“AAAATCACTGGATTAATTGATTGCGTCGTACTATCATTGCCGGAGTCACCTAGTGCAG” was tested, and the binding signal was 64600 fluorescence intensity (a.u.).
“ATAACAGTGATTGATCTGTTAAATATCCGATACGGGTAGGCGGAGTCACCTAGTGCAG” was tested, and the binding signal was 65200 fluorescence intensity (a.u.).
For “ATTTACCGCAACTGTAATTGAGATGGTTTTGAGATTTCATCGGAGTCACCTAGTGCAG”, the binding signal was 6850 fluorescence intensity (a.u.).
“ATGCCTGATTGGAAATCTACTATTACTATTCATGATACCGCGGAGTCACCTAGTGCAG” was tested, and the binding signal was 58500 fluorescence intensity (a.u.).
“ACCATTAATAGATTGAGAGCGAATGAATTGGTGCCACGTGCGGAGTCACCTAGTGCAG” was tested, and the binding signal was 55000 fluorescence intensity (a.u.).
With “TTGACTTAAATTATAATTTTAAACCATATATTATAATTGGCGGAGTCACCTAGTGCAG” the binding signal was 31400 fluorescence intensity (a.u.).
With “TAATTGATGTAATTTAAATTATTCTTGGTCTTAGTGTATACGGAGTCACCTAGTGCAG” the binding signal was 54800 fluorescence intensity (a.u.).
“TCATGATTAAGATGGGCTCACTATGTAATTTTATTTATAACGGAGTCACCTAGTGCAG” was tested, and the binding signal was 8240 fluorescence intensity (a.u.).
With “TTTGATCAAAATCAAAACGTCTTATAACCTGAAACGGAGGCGGAGTCACCTAGTGCAG” the binding signal was 4210 fluorescence intensity (a.u.).
“GATTAGATTGATCATTGATCGATCAGTGCCATTAATTGAGCGGAGTCACCTAGTGCAG” was tested, and the binding signal was 30900 fluorescence intensity (a.u.).
For “TCCAAATCCTACAATAATTGATTGAATCAAACACAGAAAGCGGAGTCACCTAGTGCAG”, the binding signal was 41200 fluorescence intensity (a.u.).
“TTTTGATTGCACCTTGCTTCTCGTATACACCCTCACCTATCGGAGTCACCTAGTGCAG” was tested, and the binding signal was 22200 fluorescence intensity (a.u.).
“CTTCTTGATTGATTTATACTAACTGCGCACACACTTTATTCGGAGTCACCTAGTGCAG” was tested, and the binding signal was 55200 fluorescence intensity (a.u.).
“TTGATTGATGGGAGTCTAACAAAGTGACAAAACTTAGCAACGGAGTCACCTAGTGCAG” was tested, and the binding signal was 53900 fluorescence intensity (a.u.).
For “ACGAATCTATTGAGCCTAATTAATTCATAATTAGTCTATGCGGAGTCACCTAGTGCAG”, the binding signal was 14600 fluorescence intensity (a.u.).
For “ATATAATGGGCACTATGATTTGCTCTAAATATTGGTCATTCGGAGTCACCTAGTGCAG”, the binding signal was 28800 fluorescence intensity (a.u.).
With “ATCGGCATGTTCACCAGCTCTGATTGGTAGTACGATTTTACGGAGTCACCTAGTGCAG” the binding signal was 5140 fluorescence intensity (a.u.).
“ATACTTAATTAATGATACGATAATTGAATTTATTCTCTCCCGGAGTCACCTAGTGCAG” was tested, and the binding signal was 49900 fluorescence intensity (a.u.).
With “AGGGAATTTTATGATTTGCATTGGTGCTGAGGTCAAACCCCGGAGTCACCTAGTGCAG” the binding signal was 7180 fluorescence intensity (a.u.).
With “AACTTATATAAGTTAAATTTAAACTTATATGTTTGTGGGGCGGAGTCACCTAGTGCAG” the binding signal was 4170 fluorescence intensity (a.u.).
“AGTGATCATTGATCTAAACTACTTGCAGGTGACGCACACGCGGAGTCACCTAGTGCAG” was tested, and the binding signal was 6200 fluorescence intensity (a.u.).
For “ATCCATGATTAACAGTTGATTACTGTAGCAAATCATGGATCGGAGTCACCTAGTGCAG”, the binding signal was 34400 fluorescence intensity (a.u.).
With “TACCATGATTGGGCTGCAACTAAATTGACAGGTCAGCCATCGGAGTCACCTAGTGCAG” the binding signal was 60400 fluorescence intensity (a.u.).
“AAAGCATTCATGTTAATTTTCTCCTAACTCAAATCGAATGCGGAGTCACCTAGTGCAG” was tested, and the binding signal was 3260 fluorescence intensity (a.u.).
“AGCCAATCAGAATCCAAATAAAACATTCTTGCAGCAGGCGCGGAGTCACCTAGTGCAG” was tested, and the binding signal was 15900 fluorescence intensity (a.u.).
With “TAGTGATTTGAAAATACGGGTGCAAACAATGGAGCAACAACGGAGTCACCTAGTGCAG” the binding signal was 3560 fluorescence intensity (a.u.).
With “TAAATATATTGTCAAATTATATTTAATGTTTTATTTGATACGGAGTCACCTAGTGCAG” the binding signal was 3180 fluorescence intensity (a.u.).
In the case of “AACCAATTTATATTGTCAGAAGAAAATGCATTATATAGGTCGGAGTCACCTAGTGCAG”, the binding signal was 6730 fluorescence intensity (a.u.).
For “GTTACTGCATGATTTGCTAGATGTATTTTATGACAACAGACGGAGTCACCTAGTGCAG”, the binding signal was 12900 fluorescence intensity (a.u.).
In the case of “CCATATAATTATGCTTGTTATTATGTGACAAAGAGCGGGTCGGAGTCACCTAGTGCAG”, the binding signal was 25400 fluorescence intensity (a.u.).
In the case of “TTGCTAATGACGGATTAATTAGGCTTAATAAATTCGTCTCCGGAGTCACCTAGTGCAG”, the binding signal was 33900 fluorescence intensity (a.u.).
For “CGATTGATTGATTCTTGGTGCTCACTATCTCTAAATTGATCGGAGTCACCTAGTGCAG”, the binding signal was 59600 fluorescence intensity (a.u.).
In the case of “ACACTAAATTATTCTACCCACAAATTAAATAATTGAAATACGGAGTCACCTAGTGCAG”, the binding signal was 9290 fluorescence intensity (a.u.).
With “AAAATAAATTGACAACATTCGTACAATATATATAAATATCCGGAGTCACCTAGTGCAG” the binding signal was 25900 fluorescence intensity (a.u.).
With “TTTCTGATTTACGTGGCTTGTGAGTAGGGCGCCTCCTCATCGGAGTCACCTAGTGCAG” the binding signal was 8000 fluorescence intensity (a.u.).
With “TGAATAATTGACAATTTAACCAGACCATTAATTAATTGTTCGGAGTCACCTAGTGCAG” the binding signal was 62400 fluorescence intensity (a.u.).
“AGATACTTAATTAGTGTCTTCTATAAGCAAAGGTCAGGAACGGAGTCACCTAGTGCAG” was tested, and the binding signal was 11300 fluorescence intensity (a.u.).
With “GAATTAAATGATGTGTGAATAATGGATGGCTAGGATGCAACGGAGTCACCTAGTGCAG” the binding signal was 9780 fluorescence intensity (a.u.).
For “CTTATTATAAAGATTTAATTATAACAAATATAATGGTATGCGGAGTCACCTAGTGCAG”, the binding signal was 4800 fluorescence intensity (a.u.).
With “TTTGAGTGATTGACAGGAAACAAATCCACCACTATCTGTTCGGAGTCACCTAGTGCAG” the binding signal was 62400 fluorescence intensity (a.u.).
“GTGATGATGAATTAATTGCTGAATGGCGAATGCAGTGCAGCGGAGTCACCTAGTGCAG” was tested, and the binding signal was 58900 fluorescence intensity (a.u.).
In the case of “ATCCGTCATCTGATTTAATCTCATACGTCCGCTATCCTCCCGGAGTCACCTAGTGCAG”, the binding signal was 4210 fluorescence intensity (a.u.).
In the case of “TTGAATGACTACGAATTTGTTTAAATATTTGCATTCCATCCGGAGTCACCTAGTGCAG”, the binding signal was 7180 fluorescence intensity (a.u.).
For “CCAACTAATCATGCTTAGTTAGCAATTAAGCCATAAACAACGGAGTCACCTAGTGCAG”, the binding signal was 9180 fluorescence intensity (a.u.).
